# FBPA coupling cs = coupling enzyme interference in Giardia aldolase counter-screen; coupling enzyme system counterscreen, AmpLite Red fluorescence; AID 2472; activity change, negative = inhibition, % at 58.2 µM, hits read low; actives 0.67% (n = 290,000); in the data active = activity change below about -30%
#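 Final compound at 57.5 uM, incubated 10 min at RT with coupling enzyme reagent (glyceraldehyde-3-phosphate), then 20 min with substrate and AmpLite Red detection. Fluorescence read at 525/598 nm; tests interference with the coupling assay, not aldolase inhibition.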
# VP16 counter = inhibits Gal4-VP16 luciferase reporter, ROR gamma counter-screen; Drosophila S2 Gal4-VP16 UAS-luciferase, luminescence, 20 h; Potency, µM (titrated, usually from 53.6 µM), for the others: top-dose activity, negative = inhibition, most hits filed as inhibitors; actives 3.5% (n = 310,000); AID 2546;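 also: Gal4-VP16 expression switched on by copper sulfate through the metallothionein promoter; potency is read from the fitted curve at half-maximal effect; nearly all actives have a fitted effect of over 50% in size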
# TSHR antag = antagonists of human thyroid stimulating hormone receptor. TSHR-expressing cells, TSH-stimulated cAMP HTRF, 2 h; active compounds read low. actives 0.2% (n = 330,000). activity change, negative = inhibition, % at 11.5 µM. AID 504810. P16473;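 active = activity change below a set negative limit, meaning inhibition stronger than a set level, cut at about -70% in these data; inconclusive = activity change between two set negative limits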
# Target sequence (P16473 whole entry, looked up): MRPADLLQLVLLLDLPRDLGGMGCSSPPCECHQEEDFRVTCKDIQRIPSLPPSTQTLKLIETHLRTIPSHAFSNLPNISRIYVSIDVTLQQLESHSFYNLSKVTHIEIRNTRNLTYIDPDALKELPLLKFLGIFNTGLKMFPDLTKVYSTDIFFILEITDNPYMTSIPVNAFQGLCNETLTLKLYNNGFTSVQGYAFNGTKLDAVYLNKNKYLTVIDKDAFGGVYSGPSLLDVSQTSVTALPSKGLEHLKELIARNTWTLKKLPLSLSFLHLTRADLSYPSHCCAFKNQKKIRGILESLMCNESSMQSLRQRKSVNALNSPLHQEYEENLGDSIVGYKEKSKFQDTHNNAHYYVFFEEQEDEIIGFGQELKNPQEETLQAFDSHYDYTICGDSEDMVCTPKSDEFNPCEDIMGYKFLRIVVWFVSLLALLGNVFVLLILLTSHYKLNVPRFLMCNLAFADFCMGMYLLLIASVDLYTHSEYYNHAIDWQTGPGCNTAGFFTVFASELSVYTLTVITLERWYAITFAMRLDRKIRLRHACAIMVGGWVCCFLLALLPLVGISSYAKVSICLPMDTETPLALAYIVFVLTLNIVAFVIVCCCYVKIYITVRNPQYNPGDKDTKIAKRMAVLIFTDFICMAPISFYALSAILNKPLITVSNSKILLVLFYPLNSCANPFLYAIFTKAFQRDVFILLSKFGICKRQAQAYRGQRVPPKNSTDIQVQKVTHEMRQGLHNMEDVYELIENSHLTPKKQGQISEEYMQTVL
#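 TSHR-expressing cells were treated with compounds, then stimulated with TSH at EC80 (4nM final) for 2 hours at 37 deg C. Cellular cAMP was measured by HTRF competition between lysate cAMP and cAMP-d2 for a cryptate-labelled anti-cAMP antibody.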
# ELG1 repair inh = blocks ELG1-dependent DNA repair in HEK293T cells; HEK293T ELG1-luciferase reporter, luminescence, 16 h; DNA damage induced by 5-fluorouridine; Potency, µM (top dose mostly 46.1 µM), inactives show top-dose activity change, negative = inhibition, most hits filed as inhibitors; actives 2.3% (n = 330,000); also: potency is read from the fitted curve at half-maximal effect; nearly all actives have a fitted effect of over 55% in size
#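 5-Fluorouridine DNA damage + compound/DMSO, 2,000 cells/well, 16 h, 37 °C/5% CO2. ONE-Glo, 30 min RT, luminescence. Readout = decrease in reporter signal.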
# RORgamma inh = blocks mouse ROR gamma transcriptional activity; actives 5.4% (n = 310,000); Drosophila S2 Gal4-RORgamma UAS-luciferase reporter, 20 h; P51450; Potency, µM (series often up to 53.6 µM), inactives show at the highest dose activity change, negative = inhibition, actives largely listed as inhibitors; AID 2551; also: potency is read from the fitted curve at half-maximal effect; nearly all actives have a fitted effect of over 60% in size
#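 Compounds are pin-transferred onto Drosophila Schneider cells expressing a copper-inducible Gal4–ROR gamma transactivation domain fusion. After 1 hr, copper sulfate is added to 700 uM final; luciferase is read 20 hr later.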
# An asterisk follows results filed as active; ? = inconclusive; nt = no result given; [ ] = remark or other dose. This is a sample that favours compounds with a hit; in the whole collection about 8% have one here. Unless noted, calls follow the shape of the dose curve; as a rule, active = well fitted curve in the direction sought with a large enough effect; inconclusive = small, poorly fitted or top-dose-only effect, or another doubt; inactive = no such curve, though single readings can be large; an effect the other way counts as inactive or inconclusive. % is scaled to controls: 0 for no effect and ±100 for the full control effect.
SMILES,FBPA coupling cs,VP16 counter,TSHR antag,ELG1 repair inh,RORgamma inh
C/C(=N\NC(=O)C(=O)Nc1cccc(Cl)c1)c1ccncc1,-1.2,5.62µM*,6.3,1.9%,?
CCCCCCCC1=Cc2ccccc2C(C(C(=O)OC)C(=O)OC)N1C(=O)OC (stereo not given),0.4,nt,nt,nt,nt
COc1ccc(Br)cc1/C=N/NC(=O)CN1CCCCC1,0.0,-4.9%,-121.8*,1.8%,-16.3%
Cc1cccc(NC(=S)N/C(=N/S(=O)(=O)c2ccccc2)c2ccccc2)c1,5.2,?,-3.8,?,?
CC(=O)N1CC(C)Sc2ccc(S(=O)(=O)NC(C)c3ccccc3)cc21 (stereo not given),nt,-21.7%,9.5,?,?
COc1ccc(OC)c(NC(=O)COC(=O)c2c3c(nc4ccccc24)CCCC3)c1,-0.5,-21.1%,-19.9,11.6µM*,-0.6%
CCOC(=O)c1c(NC(=O)C2=C(C)NC(=S)NC2c2ccc(CC)cc2)sc(C)c1C (stereo not given),-4.5,7.94µM*,1.0,6.51µM*,3.55µM*
Clc1cccc(Nc2nc(-c3ccncc3)nc3ccccc23)c1,2.2,-1.1%,6.9,2.59µM*,-5.3%
Cc1cc(C)nc(SCc2ccc(C(=O)N/N=C/c3cccc(O)c3O)cc2)n1,-26.7,1.58µM*,-2.3,-13.1%,1.41µM*
CCNC(=S)NNC(=O)C1CCCCC1,-0.7,?,-4.3,-14.3%,12.6µM*
COc1cc(C)c(NC(=O)COc2cccc3c2OC(C)(C)C3)cc1OC,nt,nt,-41.4,18.3µM*,nt
Cn1c(CNC(=O)c2ccc(Cl)cc2)nnc1SCC(=O)NC1CCCC1,-2.1,-7.2%,-98.1*,3.8%,22.9%
O=C(CCCOc1ccccc1)NNC(=O)c1ccncc1,nt,nt,2.6,11.8%,nt
Cc1ccc(-c2nc(-c3ccncc3)no2)cc1Cl,1.4,-2.0%,-6.4,?,-24.8%
CC(Sc1nc2ccccc2s1)C(=O)Nc1nnc(C(C)C)s1 (stereo not given),8.5,?,0.1,3.5%,2.82µM*
CN(C)c1ncc2nc(-c3ccccc3)c(=O)n(CCc3ccccc3)c2n1,1.5,5.0%,nt,nt,-5.9%
CN(CC(=O)Nc1ccccc1C(F)(F)F)C(=O)c1ccc(-c2ccc(Cl)cc2)o1,nt,nt,-12.7,-2.2%,nt
COc1ccc(C(=O)Nc2ccc(NS(=O)(=O)c3ccccc3)cc2)cc1OC,-2.5,2.0%,-4.2,18.3µM*,14.8%
Cc1nn(C(C)C(=O)NC2CCC(C)CC2)c(=O)c2nn(-c3ccccc3)c(C)c12 (stereo not given),nt,21.3%,-9.0,?,21.3%
Cc1cccc(Nc2nc(-c3ccc(F)c(C)c3)cs2)n1,-1.7,?,6.0,?,-38.2%
O=C(NCc1cccc2ccccc12)[C@H]1C[C@@H]1[C@H](NP(=O)(c1ccccc1)c1ccccc1)c1ccccc1,0.1,9.8%,nt,nt,?
Cc1ccc(C(C)NC(=S)NC2CCCCC2)cc1C (stereo not given),-0.2,3.98µM*,0.3,-20.0%,2.51µM*
CCn1c(=O)c2c(nc(SCC(=O)N3CCC(C)CC3)n2C)n(C)c1=O,0.5,-3.8%,-5.1,-9.4%,7.4%
C[C@H](NC(=O)c1nc[nH]c1C(=O)NC1CCN(C(=O)OC(C)(C)C)CC1)C(=O)OCc1ccccc1,-1.5,?,1.7,3.7%,14.1µM*
COC(=O)C1=NN(C(=O)c2ccc(Cl)cc2)C(O)(c2ccccc2)C1 (stereo not given),7.1,?,25.0,1.4%,?
SMILES,FBPA coupling cs,VP16 counter,TSHR antag,ELG1 repair inh,RORgamma inh
COC(C[C@@H]1O[C@@H]1[C@H](O)[C@@H](C)OCc1ccccc1)OC,-3.6,-2.5%,-13.4,16.0%,0.1%
CCc1ccc(NC(=O)CSc2nc(=O)n(CCCN(C)C)c3c2CCC3)cc1,nt,nt,5.4,8.5%,nt
COc1ccc(NC(=O)N2CCc3ccccc3C2)c(OC)c1,-0.8,-1.1%,0.8,?,3.4%
CC(O)CN1CCN(C(=O)CN2C(=O)NC(c3ccccc3)(c3ccccc3)C2=O)CC1 (stereo not given),0.6,-6.5%,2.5,-4.8%,-39.3%
CCc1ccc(-n2c(SCC(=O)c3ccc4c(c3)NC(=O)CO4)nc3ccccc3c2=O)cc1,2.5,-1.0%,18.4,?,2.51µM*
C/C(=N/NS(=O)(=O)c1cccc([N+](=O)[O-])c1)c1ccncc1,nt,?,-12.7,1.1%,?
O=C1N(c2ccccc2)C(c2ccccc2)C12CCCCC2 (stereo not given),nt,nt,5.1,-11.3%,nt
CCN(CC(=O)NC(=O)NC1CCCC1)Cc1ccccc1,nt,nt,2.0,2.1%,nt
CCOC(=O)c1[nH]c2cc(OC)c(OC)cc2c1NC(=O)c1ccc2c(c1)OCO2,1.8,?,-74.6*,-5.8%,-33.9%
CC(OC(=O)CCc1nc2ccccc2c(=O)[nH]1)C(=O)c1ccc(C(C)(C)C)cc1 (stereo not given),0.7,5.62µM*,-3.6,-1.0%,?
Cc1cccc(C)c1NC(=S)Nc1ccc(F)cc1,2.0,?,-2.0,-4.6%,10µM*
CC(=O)c1ccc(NC(=O)CCNC(=O)c2ccccc2Cl)cc1,0.7,-9.0%,16.4,10.4%,13.8%
O=C(NC(=S)NNC(=O)c1ccccc1O)c1ccc(F)cc1,-0.2,?,-17.1,1.5%,-44.2%[1.91 µM]
CC(C)C[C@@H](CC(=O)N[C@@H](CCCN)CC(=O)N[C@@H]1CCCC[C@H]1C(=O)N[C@H](CC(=O)N[C@@H](CCC(=O)O)CC(=O)O)Cc1ccccc1)NC(=O)[C@@H]1CNCC[C@H]1N,0.5,8.7%,nt,nt,-2.8%
S=C(NCc1ccco1)Nc1cc(Cl)c(Cl)cc1Cl,-0.7,?,-13.5,-7.9%,?
COCC(C)n1c(C)cc(C(=O)CSc2nc3ccccc3c(=O)[nH]2)c1C (stereo not given),-10.3,?,-22.1,16.4µM*,44.4%
O=C(c1cccc(F)c1)N1CCC[C@@]2(CCN(C(c3ccccc3)c3ccccc3)C2)C1,1.2,-3.6%,nt,nt,35.5%
CCOc1ccc(S(=O)(=O)NCCC(=O)N2CC(C)OC(C)C2)cc1 (stereo not given),nt,nt,-1.9,0.2%,nt
Cn1c(=O)c2c(ncn2Cc2cc(-c3ccccc3)no2)n(C)c1=O,-3.1,0.1%,-3.0,18.4µM*,?
O=C(Nc1ccccc1OC(F)F)c1cccc(S(=O)(=O)N2CCCC2)c1,-2.1,-0.2%,24.6,15.2%,9.9%
CCc1nc2ccccc2n1CC1CC1(Cl)Cl (stereo not given),10.2,-1.9%[10 µM],-1.0,2.8%,7.08µM*
CC(=O)N1c2ccccc2[C@@H](C)[C@@H]1C,nt,nt,37.9,?,nt
CC(=O)Oc1ccc(N2C(=O)C3C(C2=O)C2(C)C=CC3(C)O2)cc1 (stereo not given),-2.7,4.47µM*,-21.3,-3.3%,3.98µM*
Cc1ccc(C(=O)NCC(=O)N2CCC(Cc3ccccc3)CC2)cc1,nt,-11.5%,-28.2,-0.3%,?
CC(C)Oc1ccccc1NC(=O)CSc1nccn1C,1.2,-2.3%,-6.4,14.8%,-7.4%
COc1ccccc1CNC(=S)NCCc1ccccc1,0.4,?,-9.0,?,2.51µM*

# Screening data deposited in PubChem BioAssay by National Center for Advancing Translational Sciences (NCATS).
